# Shiga toxin inh = Shiga toxin inhibition | Vero cells, Shiga toxin protein synthesis inhibition reporter | inhibition, % at 38.7 µM | hit rate 9.2% among 290,000 | AID 2315; in the data active = inhibition mostly above about 28%, no sharp cut-off; inactive = mostly below about 43%; note: 0% is about no effect
# Pf growth 48h = P. falciparum growth inhibition at 48 hours (one generation); P. falciparum luciferase growth in erythrocytes, 48 h; Potency, µM (top dose mostly 28.7 µM), for inactives: top-dose activity change, negative = inhibition, most hits filed as inhibitors; hit rate 5.9% among 310,000; AID 504832; note: potency is the fitted concentration of half-maximal effect; % is set by controls: 0 for no effect and ±100 for the full control effect
#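 Compounds are pin-transferred into medium, infected erythrocytes (2% hematocrit, 0.1% parasitemia final) are added, and plates sit one parasite generation at 37 C in 5% CO2. Detection reagent is then added and luminescence measured.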
# Pf growth 96h = P. falciparum growth inhibition at 96 hour, primary screen for plastid delayed-death inhibitors; P. falciparum luciferase reporter growth, 96 h; Potency, µM (titrated, usually from 28.7 µM), for inactives: at the highest dose activity change, negative = inhibition, most hits filed as inhibitors; hit rate 6.9% among 320,000; AID 504834; note: potency is the fitted concentration of half-maximal effect; % is set by controls: 0 for no effect and ±100 for the full control effect
#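 P. falciparum expressing integrated firefly luciferase grown in erythrocytes (2% hematocrit, 0.05% parasitemia final) with compounds for 96 hours at 37 C, 5% CO2. Growth inhibition read as loss of luminescence after adding luciferase detection reagent.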
# CHX counter = affects cycloheximide protein synthesis inhibition readout, counter-screen; max response, %; hit rate 12% among 300,000; cell reporter, cycloheximide protein synthesis inhibition counterscreen; in the data active = max response mostly above about 13%, no sharp cut-off; inactive = mostly below about 14%; note: read at 38.3 µM for the half of the compounds with a filed dose; 0% is about no effect
# * marks the source's active call; other numbers are inactive results; ? = inconclusive; . = no result shown; [ ] = remark or other dose. In the library only some 21% were active in any assay of this set; here they are far more common. Unless noted, calls come from the whole dose curve; as a rule, active = well fitted inhibition curve with a large enough effect; inconclusive = small, poorly fitted or top-dose-only effect, or another doubt; inactive = no such curve, though single readings can be large or run the other way.
SMILES,Shiga toxin inh,Pf growth 48h,Pf growth 96h,CHX counter
COc1ccc(C(C(=O)NC2CCCC2)N(C(=O)c2snc(-c3ccc(F)cc3)c2N)c2ccc(OC)cc2)cc1 (stereo not given),20.4,?,5.22µM*,11.0
O=C(NNC1OC(CO)C(O)C(O)C1O)c1cccnc1 (stereo not given),49.7*,27.8%,?,18.7*
Oc1c(Cl)cc(Cl)cc1C=Nc1ccc2c(c1)OCCO2,116.7*,5.3%,54.7%,68.2*
CCc1ccc(-c2cc(C)no2)cc1S(=O)(=O)NCCN1CCC(C)CC1,8.4,?,8.2%,-1.1
CCCN(C(=O)CSc1cc(-c2ccccc2)c2ccc(OC)cc2n1)C1CCS(=O)(=O)C1 (stereo not given),-17.0,?,9.28µM*,0.6
O=C(Nc1ccc(N2CCCCC2)c(Cl)c1)c1ccc(N2CCOCC2)c([N+](=O)[O-])c1,-9.2,5.22µM*,?,0.4
Cc1c(Cc2ccccc2)c(=O)oc2cc(OCC(=O)c3ccccc3)ccc12,-7.0,10.3%,-28.0%,-6.8
CCOC(=O)c1ccccc1NC(=O)COC(=O)CCC(=O)c1ccccc1,8.3,-12.2%,0.0%,-2.0
CCC(C)[C@H](NC(=O)N1CC(=O)Nc2ccccc21)C(=O)N[C@H](C(=O)O)c1ccccc1 (stereo not given in full),-1.0,-0.3%,5.7%,12.9
O=C(NNC(=O)c1ccccc1C(=O)O)c1ccc(S(=O)(=O)N2CCCCC2)cc1,-5.9,2.6%,?,-3.4
CCCCCN(C(=O)CCC(=O)OCC(=O)c1cccc(OC)c1)c1c(N)n(CCCC)c(=O)[nH]c1=O,-5.2,-0.2%,-0.2%,4.1
CSCCC(C(=O)N(C)CC(=O)Nc1cccc(F)c1)N1C(=O)c2ccccc2C1=O (stereo not given),.,-22.0%,?,.
Cc1cc(OCC(=O)N2CCN(c3ccccc3)CC2)c2c(C)c(C)c(=O)oc2c1,-4.4,25.5%,31.9%,13.8
Cc1ccc(C)c(CN2C(=O)c3ccccc3Sc3ccc(C(=O)NCc4ccc5c(c4)OCO5)cc32)c1,-6.9,.,.,-6.7
Oc1ccc(C=Nc2ccccc2-c2nc3ccccc3[nH]2)cc1,91.8*,54.0%,?,69.9*
CCOC(=O)C1=C(C)N=C2c3ccccc3C(=O)C2C1c1ccc(Cl)cc1 (stereo not given),-11.7,10.4µM*,10.4µM*,-1.0
COC(=O)C(C)N1C(=O)S/C(=C/c2cc(C)n(-c3ccccn3)c2C)C1=O (stereo not given),56.6,.,2.4%,49.9*
Cc1cc(NC(=O)Nc2cccc(C)c2C)no1,17.8,27.9%,43.1%[1.15 µM],16.2
CCOC(=O)C1CCN(C(=O)COC(=O)c2cccc(F)c2)CC1,72.2*,?,9.1%,21.9*
O=S(=O)(Nc1cc(Sc2cccc3cccnc23)c(O)c2ccccc12)c1ccccc1,52.9*,3.29µM*,242.6%,20.8
Cc1cccc(-n2ccnc2SCC(=O)Nc2cccc(S(=O)(=O)NC3=NCCC3)c2)c1C,.,10.4µM*,-21.2%,.
COc1ccc(C(=O)C2CCCN(C(=O)CCc3scnc3C)C2)c(C)c1 (stereo not given),91.7*,2.33µM*,260.0%,47.3*
CCOC(=O)C1CCN(C(=S)Nc2ccc(CC)cc2)CC1,53.5,50.3%,?,42.6*
CC(C)N(CC(O)COc1ccc(CC(N)=O)cc1)CC(O)COc1ccc(CC(N)=O)cc1 (stereo not given),-4.7,-2.7%,?,-5.1
CC(=O)Nc1ccccc1/C=C/c1ccc2c(C)ccc(O)c2n1,17.6,19.1%,-23.1%,17.1*
SMILES,Shiga toxin inh,Pf growth 48h,Pf growth 96h,CHX counter
O=C(CCCOc1ccc(Br)cc1)NNC(=O)c1ccncc1,.,-22.0%,6.7%,.
CC(C)OCCCN1CN(S(=O)(=O)c2cccs2)c2nc3ccccc3nc21,44.1,-11.8%,5.8%,14.4*
CCC(=O)Nc1cccc(SC)c1,3.3,9.5%,7.2%,-1.3
O=C(CSc1nc2ccccc2[nH]1)c1ccco1,105.5*,81.5%,38.8%,28.5*
CC(=O)c1nnn(-c2cccc([N+](=O)[O-])c2)c1C,0.9,32.9%,23.4%,-3.4
CCCCCCCC(=O)N/N=C(\C)c1cccnc1,2.5,8.3%,?,-3.4
O=C(CC1C(=O)NCCN1CC1CCCCC1)NCCc1ccc(F)cc1 (stereo not given),13.5,8.2%,9.0%,-2.0
CC(=O)c1nc(-c2ccccc2)sc1C,76.8*,30.3%,?,26.0
Cc1ccc(S(=O)(=O)Nc2ccc(-c3csc(-c4ccccc4)n3)cc2)cc1,9.6,15.9%,-29.4%,7.5
S=C(NC1CCCCC1)N1CCOCCOCCN(C(=S)NC2CCCCC2)CCOCC1,-2.3,11.7µM*,4.65µM*,-1.1
CC(C)C(=O)NC(c1ccccc1Cl)c1c(O)ccc2ccccc12 (stereo not given),-14.4,9.28µM*,4.65µM*,-6.1
CCOc1ccc(NC(=O)c2ccc(NC(=O)c3cn4c5c(c(N6CCN(C)CC6)c(F)cc5c3=O)OCC4C)cc2)cc1 (stereo not given),-5.1,2.33µM*,2.62µM*,0.8
CC(=O)c1c(C(C)=O)c(C)n(-c2cccc([N+](=O)[O-])c2)c1C,-1.9,-3.8%,9.28µM*,-3.2
Cc1csc(SCC(=O)c2ccc(S(=O)(=O)N3CCOCC3)cc2)n1,27.5,?,10.4µM*,-4.4
O=C(CSC1=Nc2ccccc2C2=NC(CC(=O)NCc3ccco3)C(=O)N12)NCC1CCCO1 (stereo not given),29.7,?,?,13.5
CCCc1nnc(NC(=O)CCC(=O)N2CCN(C3c4ccccc4-c4ccccc43)CC2)s1,-7.8,21.0%,71.5%,0.3
COCc1nc2ccccc2n1CCc1ccccc1,-4.6,-10.8%,?,-0.5
CCOC(=O)C1CCN(C(=O)CCS(=O)(=O)c2ccc3c(c2)CC(C)N3C(=O)CC)CC1 (stereo not given),-6.4,-9.7%,?,-8.5
O=C(c1cc(-c2ccccc2Cl)on1)N1CCN(C(=O)c2ccco2)CC1,-11.1,18.1%,-17.1%,-3.5
N#CC1=C(N)OC2=C(CCc3ccccc32)C1c1ccccc1 (stereo not given),-5.8,11.7µM*,27.2%,11.6
CCc1ccc(NC(=O)N2CCCCCC2)cc1,87.2*,106.3%,51.3%,49.0*
CCOC(=O)/C(=C/c1ccc(OC(=O)c2ccccc2)cc1)C(C)=O,38.8*,-2.8%,-11.4%,6.9
Cc1nc(SCC#N)c2c(C)c(C)sc2n1,-2.3,-8.1%,9.28µM*,-1.6
CCCNc1c(NS(=O)(=O)c2cccs2)c(=O)oc2ccccc12,0.6,12.4%,3.1%,-2.4
Cc1ccc(CC(=O)N(C)CC(=O)Nc2ccc(N3CCOCC3)cc2)cc1C,.,?,8.3%,.
SMILES,Shiga toxin inh,Pf growth 48h,Pf growth 96h,CHX counter
CCOc1ccc(-c2nnn(CC(=O)NCc3ccc(OC)cc3)n2)cc1OCC,-15.3,-7.6%,-15.8%,-6.8
O=C(O)C(Cc1ccccc1)N1C(=O)c2ccccc2C1=O (stereo not given),-3.4,.,14.7µM*,-5.1
CCOC(=O)C1CCN(c2ncnc3c2cnn3-c2ccc(OC)cc2)CC1,-10.9,42.6%,0.0%,-1.1
Cc1cccc(C)c1NC(=O)COC(=O)CCc1c[nH]c2ccccc12,.,3.7µM*,6.57µM*,.
Cc1[nH]c2ccccc2c1/C=N/NC(=O)c1cccc(Br)c1,40.0,-1.3%,-20.4%,26.4*
CC(C)CC1NC(=O)N(CC(=O)NC2CCCc3ccccc32)C1=O (stereo not given),2.0,-17.8%,12.4%,-2.7
O=C(NC(=S)Nc1ccc(Br)c(Cl)c1)C1CC1,32.2*,-1.2%,?,25.5*
O=C(O)c1cnn(-c2nc(-c3ccc(Cl)c(Cl)c3)cs2)c1C(F)(F)F,34.6,1.4%,?,19.0*

# Screens (PubChem BioAssay)
